Data published in PubChem BioAssay AID651774 (Broad Institute, 2012).
Potency and affinity values are given separately. The source made the active and inactive calls. A call without a number means that no potency is given here. How the calls were made is not given here.

experiment: HeLa cell viability loss – 24 h, dry powder, cytotoxicity control, dose response (AID 651774); conditions: CellTiter-Glo ATP luminescence; series mostly up to 35 µM

Compound	outcome
CCn1nnc(NCc2ccc(N3CCCC3)cc2)n1	inactive
O=C(Cc1ccc(-c2ccccc2)cc1)NC1CCOCC1	inactive
O=C(Cc1ccc(F)cc1)NC1CCCC1	inactive
COc1cccc(CC(=O)NC2CCCC2)c1	inactive
O=C(Cc1ccccc1-c1ccccc1)NC1CCCC1	inactive
O=C(Cc1ccc(-c2ccccc2)cc1)NCc1ccccc1	inactive
O=C(Cc1cccc(-c2ccccc2)c1)NC1CCCC1	inactive
O=C(Cc1ccccc1C(F)(F)F)NC1CCCC1	inactive
CS(=O)(=O)c1ccc(CC(=O)NC2CCCC2)cc1	inactive
O=C(Cc1ccccc1I)NC1CCCC1	inactive
Cn1nnc(NCc2ccc(N3CCCC3)cc2)n1	inactive
CC(C)(C)OC(=O)N1CCC(NC(=O)Cc2ccc(-c3ccccc3)cc2)CC1	inactive
O=C(Cc1ccc(-c2ccccc2)cc1)N1CCCC1	inactive
CC(C)NC(=O)Cc1ccc(-c2ccccc2)cc1	inactive
O=C(Cc1ccc(-c2cccnc2)cc1)NC1CCCC1	inactive
O=C(Cc1ccc(-c2ccccc2)cc1)Nc1ccccc1	inactive
CN(Cc1ccc(N2CCCC2)cc1)c1nnnn1C	inactive
O=C(Cc1ccc(-c2ccccn2)cc1)NC1CCCC1	inactive
O=C(Cc1ccc(-c2ccccc2)cc1)N1CC(F)(F)C1	inactive
O=C(NC1CCCC1)Oc1ccc(-c2ccccc2)cc1	inactive
c1cc(N2CCCC2)ccc1CNc1nn[nH]n1	inactive
c1ccc(CNc2nn[nH]n2)cc1	inactive
O=C(Cc1ccc(-c2ccccc2)cc1)N1CCCCC1	inactive
O=C(Cc1ccc(-c2ccccc2)cc1)NC1CCCC1	inactive
CN1CCN(C(=O)Cc2ccc(-c3ccccc3)cc2)CC1	inactive
COc1ccccc1CC(=O)NC1CCCC1	inactive
CC(C)c1ccc(CNc2nnnn2C)cc1	inactive
O=C(Cc1ccccc1)NC1CCCC1	inactive
CC(C)n1nnnc1NCc1ccc(N2CCCC2)cc1	inactive
